From PubChem BioAssay (NCI) come the findings set out here.

Assay [1] can be described thus: NCI Yeast Anticancer Drug Screen. Data for the rad50 strain (AID 155).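 Also: 0% = growth of vehicle-only cultures of the same strain.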 The following applies: S. cerevisiae rad50 strain growth inhibition, stronger effect = higher value. An outline of the steps: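 A DNA repair-deficient yeast mutant serves as the test organism; compound-induced growth inhibition is calculated against vehicle-treated cells.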
Assay [2] can be described thus: NCI Yeast Anticancer Drug Screen. Data for the mec2-1 strain (AID 157). The following applies: S. cerevisiae mec2-1 strain, stronger effect = higher value. An outline of the steps: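 Readout is yeast growth inhibition, normalised to vehicle-treated controls, in the mec2-1 strain exposed to compound.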
Assay [3] can be described thus: NCI Yeast Anticancer Drug Screen. Data for the sgs1 mgt1 strain (AID 161).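 Also: 0% = growth of cultures given vehicle only.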 The following applies: S. cerevisiae sgs1 mgt1 strain, stronger effect = higher value. An outline of the steps:
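Yeast cells carrying a defined DNA-repair defect were exposed to test compounds. Growth inhibition was measured relative to vehicle-treated controls.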

The nature of assay [4]: NCI Yeast Anticancer Drug Screen. Data for the cln2 rad14 strain (AID 165).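 Also: 0% = growth equal to vehicle treated cultures.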 The following applies: S. cerevisiae cln2 rad14 strain, stronger effect = higher value. The procedure, abridged:
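Relative to vehicle controls, growth inhibition of compound-treated cln2 rad14 yeast was recorded.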

Assay [5] can be described thus: NCI Yeast Anticancer Drug Screen. Data for the bub3 strain (AID 167). The following applies: S. cerevisiae bub3 mutant strain, stronger effect = higher value. The procedure, abridged: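 Inhibition values come from growth of compound-treated mutant yeast normalised to vehicle-treated controls.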
A short description of assay [6]: NCI Yeast Anticancer Drug Screen. Data for the mlh1 rad18 strain (AID 175). The following applies: S. cerevisiae mlh1 rad18 strain growth inhibition, stronger effect = higher value. An outline of the steps: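 Test agents were incubated with a yeast strain of defined genotype (DNA damage repair defect). Inhibition of growth was derived by comparison with vehicle-exposed cultures.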

The mark [7] stands for this setting: at 5.0 µM (retest, dose inferred, filed as 0.5).
Where [8] appears, read: at 50.0 µM (retest, dose inferred, filed as 5.0).

The panel holds about 79,000 compounds, 15% with a hit somewhere; the sample as a whole holds those more often. Unmarked numbers belong to inactive results. The source made the active and inactive calls. Rule as the data show it: active = growth inhibition above about 70%; inactive = the rest.

For the compound `CCOc1ccc(CCNC)c2c1ccc1ccc(OC)c(O)c12`, the growth inhibition in assay [1] (setting [7]) is -1%; in assay [1] (setting [8]), 97% (active); in assay [1] (at 50.0 µM), 97.3% (active); in assay [2] (setting [7]), -5%; in assay [2] (setting [8]), 98% (active); in assay [2] (at 50.0 µM), 99% (active). Also, the growth inhibition in assay [3] (setting [7]) was -3%; in assay [3] (setting [8]), 98% (active); in assay [3] (at 50.0 µM), 98.1% (active); in assay [4] (setting [7]), 5%; in assay [4] (setting [8]), 98% (active); in assay [4] (at 50.0 µM) it was 92.2% (active). Moreover, the growth inhibition in assay [5] (setting [7]) was -4%; in assay [5] (setting [8]), 98% (active); in assay [5] (at 50.0 µM), 97.8% (active); in assay [6] (setting [7]), 6%; in assay [6] (setting [8]) it was 96% (active); in assay [6] (at 50.0 µM), 98% (active).

As for `N=C(N)c1ccc(NN=Nc2cccc3c2Oc2ccccc2O3)cc1`, the growth inhibition in assay [1] (setting [7]) was 48%; in assay [1] (setting [8]) it was 89% (active); in assay [1] (at 50.0 µM) it was 80% (active); in assay [2] (setting [7]), 20%; in assay [2] (setting [8]), 84% (active); in assay [2] (at 50.0 µM), 78.1% (active). Further, the growth inhibition in assay [3] (setting [7]) was 32%; in assay [3] (setting [8]), 90% (active); in assay [3] (at 50.0 µM) it was 74.6% (active); in assay [4] (setting [7]) it was 14%; in assay [4] (setting [8]) it was 69%; in assay [4] (at 50.0 µM) it was 71% (active). Also, the growth inhibition is 10% in assay [5] (setting [7]); 80% (active) in assay [5] (setting [8]); 83.5% (active) in assay [5] (at 50.0 µM); 17% in assay [6] (setting [7]); 83% (active) in assay [6] (setting [8]); 70.2% (active) in assay [6] (at 50.0 µM).

For `[C-]#[O+].[Cl][Sn]([Cl])[Cl].[Cl][Sn]([Cl])[Cl].[Pt].c1ccncc1`, the growth inhibition in assay [1] (setting [7]) was -11%; in assay [1] (setting [8]), 97% (active); in assay [1] (at 50.0 µM), 56.2%; in assay [2] (setting [7]), 9%; in assay [2] (setting [8]), 95% (active); in assay [2] (at 50.0 µM) it was 54.8%. Further, the growth inhibition was 3% in assay [3] (setting [7]); 98% (active) in assay [3] (setting [8]); 75.3% (active) in assay [3] (at 50.0 µM); 3% in assay [4] (setting [7]); 78% (active) in assay [4] (setting [8]); 41.8% in assay [4] (at 50.0 µM). The growth inhibition in assay [5] (setting [7]) was -13%; in assay [5] (setting [8]) it was 47%; in assay [5] (at 50.0 µM), 62.1%; in assay [6] (setting [7]) it was -1%; in assay [6] (setting [8]), 98% (active); in assay [6] (at 50.0 µM), 70.5% (active).

As to `CCOC(=O)C(c1ccsc1)P(=O)(OCC)OCC` (stereo unspecified), the growth inhibition is 11% in assay [1] (setting [7]); 60% in assay [1] (setting [8]); 69.2% in assay [1] (at 50.0 µM); -21% in assay [2] (setting [7]); 74% (active) in assay [2] (setting [8]); 66.7% in assay [2] (at 50.0 µM). In addition, the growth inhibition is 12% in assay [3] (setting [7]); 53% in assay [3] (setting [8]); 60.6% in assay [3] (at 50.0 µM); 19% in assay [4] (setting [7]); 68% in assay [4] (setting [8]); 57% in assay [4] (at 50.0 µM). Moreover, the growth inhibition in assay [5] (setting [7]) was 8%; in assay [5] (setting [8]), 87% (active); in assay [5] (at 50.0 µM), 67.3%; in assay [6] (setting [7]) it was 4%; in assay [6] (setting [8]), 84% (active); in assay [6] (at 50.0 µM), 60.9%.

`Cc1[cH-]c(=O)n(-c2ccccc2)n1.[Au+].[Au].c1ccc([PH+](c2ccccc2)c2ccccc2)cc1.c1ccc([PH+](c2ccccc2)c2ccccc2)cc1`: the growth inhibition in assay [1] (setting [7]) was 27%; in assay [1] (setting [8]) it was 65%; in assay [1] (at 50.0 µM) it was 88.8% (active); in assay [2] (setting [7]), 32%; in assay [2] (setting [8]), 96% (active); in assay [2] (at 50.0 µM), 90.3% (active). The growth inhibition in assay [3] (setting [7]) was 33%; in assay [3] (setting [8]) it was 93% (active); in assay [3] (at 50.0 µM) it was 91.5% (active); in assay [4] (setting [7]), 18%; in assay [4] (setting [8]), 65%; in assay [4] (at 50.0 µM), 88.7% (active). The growth inhibition in assay [5] (setting [7]) is 19%; in assay [5] (setting [8]), 87% (active); in assay [5] (at 50.0 µM) it was 89.4% (active); in assay [6] (setting [7]), 35%; in assay [6] (setting [8]), 79% (active); in assay [6] (at 50.0 µM), 83% (active).

As to `CNC1C(O)CC(OC2C/C=C(\C)C/C(C)=C/C=C/CCC(C)CNC(=O)/C=C/C=C/C2C)OC1C` (stereo unspecified), the growth inhibition is -6% in assay [1] (setting [7]); 99% (active) in assay [1] (setting [8]); 14.4% in assay [1] (at 50.0 µM); 19% in assay [2] (setting [7]); 100% (active) in assay [2] (setting [8]); 63.1% in assay [2] (at 50.0 µM). Moreover, the growth inhibition was 31% in assay [3] (setting [7]); 100% (active) in assay [3] (setting [8]); 98.3% (active) in assay [3] (at 50.0 µM); -14% in assay [4] (setting [7]); 99% (active) in assay [4] (setting [8]); 99.2% (active) in assay [4] (at 50.0 µM). Also, the growth inhibition in assay [5] (setting [7]) was 20%; in assay [5] (setting [8]) it was 100% (active); in assay [5] (at 50.0 µM), 99.5% (active); in assay [6] (setting [7]) it was 18%; in assay [6] (setting [8]) it was 100% (active); in assay [6] (at 50.0 µM), 99.1% (active).

`COc1ccc([As]=[As]c2ccc(OC)cc2)cc1` (stereo unspecified): the growth inhibition was -23% in assay [1] (setting [7]); 97% (active) in assay [1] (setting [8]); 99.3% (active) in assay [1] (at 50.0 µM); 5% in assay [2] (setting [7]); 97% (active) in assay [2] (setting [8]); 99.3% (active) in assay [2] (at 50.0 µM). The growth inhibition in assay [3] (setting [7]) is -18%; in assay [3] (setting [8]), 99% (active); in assay [3] (at 50.0 µM) it was 99.2% (active); in assay [4] (setting [7]) it was -25%; in assay [4] (setting [8]), 94% (active); in assay [4] (at 50.0 µM), 99.2% (active). Moreover, the growth inhibition in assay [5] (setting [7]) was -12%; in assay [5] (setting [8]) it was 98% (active); in assay [5] (at 50.0 µM), 99.2% (active); in assay [6] (setting [7]) it was -9%; in assay [6] (setting [8]), 99% (active); in assay [6] (at 50.0 µM), 99.1% (active).
